SENP6 inh: SENP6 protease inhibition | 330,000 tested, 1.8% active | inhibition, % at 10 µM | Recombinant SENP6 catalytic domain, aminoluciferin luminescence | Q9GZR1;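 active = inhibition above about 50% at the single tested dose, limit read from the data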;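 also: plate controls were DMSO wells with enzyme for no effect and DMSO wells lacking enzyme for full effect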
HSP90 refold inh: blocks HSP90-mediated luciferase refolding in reticulocyte lysate. Rabbit reticulocyte lysate, luciferase refolding luminescence, 3 h. inhibition, % at 5.6 µM. 290,000 tested, 0.91% active. AID 1789;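 active = inhibition above the screen-wide mean plus 3 SD, computed separately per campaign, cut at about 16% in these data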;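 also: 0% = DMSO wells and 100% = 60 µM geldanamycin wells; inhibitors lower the luminescence because luciferase stays unfolded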
SENP8 block-1: inhibitors of human SENP8 protease; inhibition, % at 20 µM; recombinant SENP8, Nedd8 substrate fluorescence; 360,000 tested, 0.64% active; Q96LD8; AID 602440; in the data active = inhibition mostly above about 40%, no sharp cut-off; inactive = mostly below about 27%
SENP8 block-2: inhibitors of human SENP8 protease. 330,000 tested, 1.2% active. inhibition, % at 10 µM. purified SENP8, Z-RLRGG-aminoluciferin cleavage, luminescence; in the data active = inhibition above about 50%
SENP7 inh: blocks the human protease SENP7; 330,000 tested, 1.5% active; inhibition, % at 5 µM; recombinant SENP7, Z-RLRGG-aminoluciferin luminescence, 40 min; Q9BQF6;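 active = inhibition above about 50% at the single test dose, limit read from the data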;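 also: plate controls were DMSO with enzyme for no effect and no enzyme buffer wells for full effect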
Target sequence (Q9BQF6 706-1050 limits assumed): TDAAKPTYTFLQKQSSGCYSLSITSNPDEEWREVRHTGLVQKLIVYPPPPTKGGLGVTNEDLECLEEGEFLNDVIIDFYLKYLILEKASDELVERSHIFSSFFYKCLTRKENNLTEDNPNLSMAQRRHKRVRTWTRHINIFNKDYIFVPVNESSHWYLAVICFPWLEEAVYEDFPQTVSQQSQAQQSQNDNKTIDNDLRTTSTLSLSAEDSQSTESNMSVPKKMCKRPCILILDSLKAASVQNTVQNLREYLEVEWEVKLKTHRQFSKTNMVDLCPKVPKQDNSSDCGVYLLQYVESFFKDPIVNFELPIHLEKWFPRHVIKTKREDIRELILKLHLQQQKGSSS
SENP8 conf: confirmation of human SENP8 protease inhibitors. shares compounds with SENP7 inh. Recombinant SENP8, Z-RLRGG-aminoluciferin luminescence, 60 min. inhibition, % at 12.5 µM. 6,200 tested, 40% active. AID 488912;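 active = mean inhibition across replicates above about 50%, limit read from the data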
SENP6 conf: human SENP6 inhibition, confirmed | shares compounds with SENP7 inh | recombinant SENP6, Z-RLRGG-aminoluciferin luminescence | inhibition, % at 12.5 µM | 6,200 tested, 58% active | AID 488915
SENP7 confirm: human SENP7 inhibition, confirmed. shares compounds with SENP7 inh. inhibition, % at 12.5 µM. AID 488917. 6,200 tested, 69% active. recombinant SENP7, Z-RLRGG-aminoluciferin luminescence, 40 min
Casp3 select: inhibits human caspase-3 in SENP selectivity test | shares compounds with SENP7 inh | 6,200 tested, 60% active | inhibition, % at 12.5 µM | AID 488918 | purified caspase-3, Z-DEVD-aminoluciferin luminescence, 60 min;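 active = mean inhibition above about 50%, limit read from the data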;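 also: plate controls were enzyme with DMSO for no effect and wells without caspase-3 for full effect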
Target sequence (P42574 28-227 limits assumed): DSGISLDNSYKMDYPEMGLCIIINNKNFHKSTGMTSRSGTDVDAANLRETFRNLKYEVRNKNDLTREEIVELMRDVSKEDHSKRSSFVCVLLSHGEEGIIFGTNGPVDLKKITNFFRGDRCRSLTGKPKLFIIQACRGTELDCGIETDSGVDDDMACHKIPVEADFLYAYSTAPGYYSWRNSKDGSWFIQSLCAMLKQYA
Luc interf: interferes with luciferase luminescence in SENP counter-screen; 6,200 tested, 39% active; inhibition, % at 12.5 µM; shares compounds with SENP7 inh; Pre-incubated SENP8/Z-RLRGG-aminoluciferin, luciferase luminescence interference;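 active = mean inhibition above about 50% when retested at one dose, limit read from the data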;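 also: plate controls were DMSO wells with completed reaction for no effect and substrate without enzyme for full effect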
* marks the source's active call; other numbers are inactive results. A selection: hits, their analogues and other compounds. The true share with any hit is near 2.7%.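 The calls were made as follows, unless noted: active = mean inhibition above about 50% in the one-dose retest (limit read from the data); inactive = the rest.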

Results for O=C(NC(=S)Nc1ccc2c(c1)OCCO2)c1ccccc1F ?
SENP6 inh: -24; HSP90 refold inh: -1; SENP8 block-1: 20; SENP8 block-2: -9; SENP7 inh: 2

What do the screens show for `Cc1ccc(Oc2cc(-n3nc(C)cc3C)ncn2)cc1`?
SENP6 inh: 54*; HSP90 refold inh: -3; SENP8 block-1: 16; SENP8 block-2: 20; SENP7 inh: 47; SENP8 conf: 37; SENP6 conf: 39; SENP7 confirm: 73*; Casp3 select: 38; Luc interf: 24

What do the screens show for `Nc1c(Cl)ncnc1N/N=C/c1cccc(O)c1`?
SENP6 inh: 56*; HSP90 refold inh: -1; SENP8 block-1: -198; SENP8 block-2: 25; SENP7 inh: 34; SENP8 conf: 40; SENP6 conf: 36; SENP7 confirm: 70*; Casp3 select: 68*; Luc interf: 25

What do the screens show for `NC(=O)c1ccccc1N/C=C/C(=O)c1cccs1`?
SENP6 inh: 92*; HSP90 refold inh: 4; SENP8 block-1: inactive; SENP8 block-2: 81*; SENP7 inh: 76*; SENP8 conf: 4; SENP6 conf: 90*; SENP7 confirm: 98*; Casp3 select: 94*; Luc interf: 88*

Results for O=C(/C=C/Nc1ccc(F)cc1)c1ccco1 ?
SENP6 inh: 83*; HSP90 refold inh: -2; SENP8 block-1: -336; SENP8 block-2: 74*; SENP7 inh: 69*; SENP8 conf: 84*; SENP6 conf: 82*; SENP7 confirm: 96*; Casp3 select: 89*; Luc interf: 79*

How did N#C/C(=C\c1ccc(O)cc1)c1nc2ccccc2o1 do in these assays?
SENP6 inh: 84*; HSP90 refold inh: -1; SENP8 block-1: -83; SENP8 block-2: 74*; SENP7 inh: 63*; SENP8 conf: 81*; SENP6 conf: 80*; SENP7 confirm: 93*; Casp3 select: 62*; Luc interf: 74*

How did N#Cc1c(NC(=O)COC(=O)C2=COCCO2)sc2c1CCCC2 do in these assays?
SENP8 block-1: 13

What do the screens show for `COC(=O)c1ccc(COc2ccccc2/C=N/Nc2cccc(C(=O)O)c2)cc1`?
HSP90 refold inh: 6; SENP8 block-1: -15

How did O=C(c1ccc2c(=O)n(CCc3ccccc3)c(=O)[nH]c2c1)N1CCN(c2ccccc2)CC1 do in these assays?
SENP6 inh: -9; HSP90 refold inh: -1; SENP8 block-1: 6; SENP8 block-2: -3; SENP7 inh: -3

How did Cc1c(C(C)(C)C)sc(=NC(=O)c2ccccc2O)n1C do in these assays?
SENP6 inh: 63*; HSP90 refold inh: 6; SENP8 block-1: -288; SENP8 block-2: 60*; SENP7 inh: 72*; SENP8 conf: 19; SENP6 conf: 12; SENP7 confirm: 2; Casp3 select: 12; Luc interf: -3

How did CCOC(=O)c1c(C)nc2c(c1-c1ccc(OC)cc1)C(=O)CC(C)(C)C2 do in these assays?
SENP6 inh: -15; HSP90 refold inh: 2; SENP8 block-1: 28; SENP8 block-2: -7; SENP7 inh: 2

How did Cc1c(NC(=O)c2cc(CC(C)C)on2)c(=O)n(-c2ccccc2)n1C do in these assays?
SENP6 inh: 8; HSP90 refold inh: -3; SENP8 block-1: 23; SENP8 block-2: 11; SENP7 inh: 55*; SENP8 conf: -13; SENP6 conf: -5; SENP7 confirm: -10; Casp3 select: 3; Luc interf: -3

Results for CCCN1C(=O)C(NC(=O)c2ccncc2)(C(F)(F)F)C2=C1CC(C)(C)CC2=O (stereo not drawn) ?
SENP6 inh: -19; HSP90 refold inh: 1; SENP8 block-1: 10; SENP8 block-2: -10; SENP7 inh: -7

How did CCCCN1C(=O)/C(=C2\SC(N3CCCCC3)=NC2=O)c2ccccc21 do in these assays?
SENP6 inh: 26; HSP90 refold inh: 0; SENP8 block-1: 13; SENP8 block-2: -7; SENP7 inh: 11

Results for NC(=O)c1c(NC(=O)c2ccc([N+](=O)[O-])o2)sc2c1CCCC2 ?
SENP6 inh: -15; HSP90 refold inh: 2; SENP8 block-1: -76; SENP8 block-2: -10; SENP7 inh: -4

What do the screens show for `CCOC(=O)NNc1ccc2nonc2c1[N+](=O)[O-]`?
SENP6 inh: 64*; HSP90 refold inh: 10; SENP8 block-2: 61*; SENP7 inh: 12; SENP8 conf: 66*; SENP6 conf: 80*; SENP7 confirm: 42; Casp3 select: 30; Luc interf: 6

Results for N/C(=N\OC(=O)c1ccc2ccccc2c1)c1ccncc1 ?
SENP6 inh: 47; HSP90 refold inh: 5; SENP8 block-1: -12; SENP8 block-2: 56*; SENP7 inh: 67*; SENP8 conf: 70*; SENP6 conf: 71*; SENP7 confirm: 90*; Casp3 select: 77*; Luc interf: 73*

What do the screens show for `NC1=NC(=O)NC1(c1ccccc1)c1ccccc1`?
SENP8 block-1: 4

How did COc1cc(/C=C(\C#N)c2nc3ccccc3[nH]2)ccc1OC(=O)c1ccco1 do in these assays?
SENP6 inh: 75*; HSP90 refold inh: 5; SENP8 block-1: -428; SENP8 block-2: 83*; SENP7 inh: 73*; SENP8 conf: 66*; SENP6 conf: 67*; SENP7 confirm: 99*; Casp3 select: 86*; Luc interf: 27

Results for Cc1cccnc1NC(=S)NC(=O)c1oc2ccccc2c1C ?
SENP6 inh: 79*; HSP90 refold inh: -5; SENP8 block-1: -155; SENP8 block-2: 18; SENP7 inh: 8; SENP8 conf: -6; SENP6 conf: -3; SENP7 confirm: -6; Casp3 select: 4; Luc interf: 5

Results for Cc1nc(NC(=O)c2ccccc2)sc1C ?
SENP6 inh: 90*; HSP90 refold inh: 7; SENP8 block-1: 6; SENP8 block-2: 78*; SENP7 inh: 92*; SENP8 conf: 90*; SENP6 conf: 91*; SENP7 confirm: 100*; Casp3 select: 95*; Luc interf: 89*

How did c1ccc2c(c1)CNc1ccccc1-2 do in these assays?
SENP8 block-1: 8

What do the screens show for `O=C(Nc1ccc(NC(=O)C2CC2)nc1)c1cnccn1`?
SENP6 inh: -15; HSP90 refold inh: -1; SENP8 block-1: 8; SENP8 block-2: 3; SENP7 inh: 5

Compound activity (PubChem BioAssay)
